Assay outcomes deposited in PubChem by National Center for Advancing Translational Sciences (NCATS).
ClpP mod: qHTS Assay for Activators of ClpP | AID 651965, 2013 | 340,000 compounds, 1.9% hits | purified B. subtilis ClpP, FRET peptide cleavage, 20 min | Potency, µM (highest dose often 57.5 µM); active = well fitted falling curve with a large enough effect; inconclusive = small, poorly fitted or top-dose-only effect; inactive = no such curve, though single readings can be large or run the other way; also: the source files actives as falling curves though it sought activators and does not explain the sign; nearly all actives have a fitted effect of over 65% in size
Target sequence (P80244 whole entry, looked up): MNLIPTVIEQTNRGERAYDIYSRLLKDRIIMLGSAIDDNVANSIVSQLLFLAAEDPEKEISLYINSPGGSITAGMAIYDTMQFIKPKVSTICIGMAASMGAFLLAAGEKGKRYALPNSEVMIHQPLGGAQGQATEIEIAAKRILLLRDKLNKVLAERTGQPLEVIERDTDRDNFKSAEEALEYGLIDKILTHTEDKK
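Buffer: 100 mM Tris/HCl pH8, 100 mM KCl, 0.05% low protease BSA, 2.5% glycerol, 0.01% Tween-20. ClpP 10 microg/mL final; 20 min RT; delta FRET normalized to ADEP and DMSO controls.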
DRD3 agonist: D3 dopamine receptor (human) agonism | 410,000 compounds, 0.58% hits | max activation, % | D3R DiscoveRx beta-arrestin cells, luminescence, 90 min; in the data active = max activation above about 30%
Target sequence (P35462 whole entry, looked up): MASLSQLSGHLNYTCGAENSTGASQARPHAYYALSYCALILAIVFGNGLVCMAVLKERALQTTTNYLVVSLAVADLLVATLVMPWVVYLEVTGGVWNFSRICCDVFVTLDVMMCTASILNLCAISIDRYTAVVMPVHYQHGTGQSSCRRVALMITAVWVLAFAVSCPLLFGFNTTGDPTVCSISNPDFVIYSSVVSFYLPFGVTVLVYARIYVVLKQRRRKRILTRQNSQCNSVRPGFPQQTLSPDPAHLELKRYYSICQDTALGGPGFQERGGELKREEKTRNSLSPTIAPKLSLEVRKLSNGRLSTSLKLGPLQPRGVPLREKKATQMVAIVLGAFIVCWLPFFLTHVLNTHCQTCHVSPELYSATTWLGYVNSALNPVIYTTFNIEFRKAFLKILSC
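Agonist-mode cell screen: cells plated at 1500/well and incubated overnight at 37 °C, then exposed to library compounds for 90 min at 37 °C. Detection reagent was added for 30–60 min at room temperature, and luminescence was read.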
GLP1R cytotox: cytotoxic in the GLP-1 receptor inverse agonist counter-screen | HEK293 cAMP-luciferase reporter cells, luminescence, 24 h | Potency, µM (top dose mostly 38.3 µM), most hits filed as inhibitors | 410,000 compounds, 0.13% hits;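 also: loss of luciferase light is scored as toxicity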
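Compound-treated cells are incubated 24 hr at 37 deg C under 5% CO2 after a 12 hour attachment period, then luciferase detection reagent is added and luminescence is measured following 12 min at room temperature; lowered signal indicates toxicity.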
D3 antag: antagonists of human D3 dopamine receptor | D3R cells, DiscoveRx beta-arrestin luminescence, antagonist mode; hits give low values | max response, negative = inhibition, % | 360,000 compounds, 2.5% hits | P35462; in the data active = max response below about -50%; inconclusive = no clear call, values can overlap the other calls
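Cells expressing the human receptor were seeded at 1500 cells/well, incubated overnight at 37 degrees C in 5% CO2, then exposed to library compounds with dopamine controls for 90 minutes at 37 degrees C before luminescent detection.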
GLP1R inv ag: inverse agonists of human GLP-1 receptor. HEK293 GLP-1R CRE-luciferase, luminescence, 24 h; GLP-1R form is constitutively active. Potency, µM (series often up to 38.3 µM), hits mostly inhibitors. P43220. 410,000 compounds, 1.6% hits; also: nearly all actives have a fitted effect of over 55% in size
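Assay principle: reduced luminescence from a cAMP-responsive reporter in HEK293 cells co-expressing a constitutively active GLP-1R. Conditions: 24 hr compound incubation, 37 deg C, 5% CO2.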
GLP-1R agonist: agonists of human GLP-1 receptor; P43220; HEK293 GLP-1R CRE-luciferase, luminescence, 4-6 h; cells express a hypersensitive GLP-1R form; Potency, µM (highest dose often 45.6 µM), usual class: activators; 380,000 compounds, 0.007% hits; AID 624172
Numbers stand for hits; 0 = inactive; ? = inconclusive; - = not tested or not shown; ! = not active in a repeat. Compounds with a hit are over-represented: about 5.7% of the library has one in this group of screens. Unless noted, calls follow the shape of the dose curve; as a rule, active = well fitted curve in the direction sought with a large enough effect; inconclusive = small, poorly fitted or top-dose-only effect, or another doubt; inactive = no such curve, though single readings can be large; an effect the other way counts as inactive or inconclusive.

SMILES | ClpP mod | DRD3 agonist | GLP1R cytotox | D3 antag | GLP1R inv ag | GLP-1R agonist
Cc1ccc(NC(=O)c2ccc(NC(=O)N3CCSc4ncccc43)cc2)cc1Cl | 32µM | 0 | 0 | - | 0 | -
COc1cc(SC)ccc1C(=O)OCC(=O)N1CCN(C(C)=O)CC1 | 0 | 0 | 0 | -64.5 | 0 | 0
CNC(=O)CSc1nnc(-c2ccc3c(c2)OCO3)n1C | 0 | 0 | 0 | 0 | 0 | 0
CN(Cc1ccc(F)cc1)C(=O)c1cccc(S(=O)(=O)N2CCN(c3ccc(F)cc3)CC2)c1 | 0 | 0 | 0 | 0 | 10µM | 0
N=c1c(C(=O)NCc2ccccc2)cc2c(=O)n3ccccc3nc2n1CCCN1CCOCC1 | 3.16µM | 0 | 0 | 0 | 0 | 0
Cc1ccc(S(=O)(=O)c2nc(S(=O)(=O)c3ccccc3)sc2N2CCN(CCO)CC2)cc1 | 0 | 0 | 0 | -73.7 | 0 | 0
COc1ccc(Nc2cc3n(c(=O)n2)CCc2cc(OC)c(OC)cc2-3)cc1 | 0 | 0 | 0 | 0 | 0 | ?
CCc1cc(C(=O)/C=C/c2cc3c(cc2C)OCCO3)c(O)cc1O | 0 | - | - | - | - | -
O=S(=O)(Nc1ccc2c(c1)nc1n2CCN(Cc2ccccc2)C1)c1ccc(Cl)cc1 | 0 | 0 | 0 | -58.2 | 0 | 0
COc1cc2ncc3c(-c4ccc(C)cc4)nn(-c4ccc(F)cc4F)c3c2cc1OC | 0 | 0 | 0 | - | 0 | -
CC(C)NC(=O)CCSc1nc(-c2ccc3c(c2)OCO3)cc(C(F)(F)F)n1 | 0 | 0 | 0 | - | 0 | 0
O=C(C1CC12CCCC2)N1CCC(CO)(Cc2ccccc2Cl)CC1 (stereo unspecified) | 0 | 0 | 0 | 0 | 10µM | 0
O=C(COC(=O)/C=C/c1ccc(C(F)(F)F)cc1)NC1CC1 | 0 | 0 | 0 | -63.7 | 0 | 0
O=C1C(Cc2ccccc2)Nc2ncnc(N3CCOCC3)c2N1Cc1ccc(Cl)cc1 (stereo unspecified) | 0 | 0 | 0 | -102! | ? | 0
COc1ccc(-c2cc(C(F)(F)F)nc(SCC(=O)Nc3cc(C)on3)n2)cc1 | 4µM | 0 | 0 | 0 | 0 | 0
COc1cc(CN2C(=O)C(CCc3ccccc3)ON=C2c2cnccn2)cc(OC)c1 (stereo unspecified) | 0 | 0 | 0 | 0 | ? | 0
Cc1cccc(N2CCN(Cc3ccc(Br)o3)CC2)c1C | 0 | 0 | 0 | -56 | ? | 0
O=C(NCc1ccco1)c1ccccc1NS(=O)(=O)c1cccs1 | 0 | 0 | 0 | 0 | 0 | 0
Cc1ccc(Cn2c(C)c(CNCC(C)c3ccccc3)c(C(=O)O)c2C)cc1 (stereo unspecified) | 0 | 0 | 0 | - | 0 | -
CCc1ccc(/C=C/C(=O)C2C(=O)c3ccccc3C2=O)cc1 | 0 | 0 | 0 | ? | 0 | 0
Cn1nc(C(F)(F)F)c(C(=O)Nc2ccc(F)cc2F)c1Sc1cccc(Cl)c1 | 0 | 0 | 0 | 0 | 12.6µM | 0
Cc1cccc(NC(=O)C2CCC(CNS(=O)(=O)c3ccc(Br)s3)CC2)c1 (stereo unspecified) | 0 | 0 | 0 | - | ? | -
CCOc1ccc(-n2c(C)nc3cc(C(=O)NCCN4CCOCC4)ccc32)cc1 | 0 | 0 | 0 | 0 | 0 | ?
COc1ccc(N2C(c3ccsc3)=Cc3cc4c(cc3C2c2c[nH]c3ccccc23)OCO4)cc1 (stereo unspecified) | 0 | 0 | 0 | 0 | 0 | 0
CCOc1ccc(S(=O)(=O)N2CCN(c3ccc(Cl)c(Cl)c3)CC2)c2ccccc12 | 0 | 0 | 0 | - | 0 | 0
SMILES | ClpP mod | DRD3 agonist | GLP1R cytotox | D3 antag | GLP1R inv ag | GLP-1R agonist
CCCCC1C(C#N)=C(C)NC2=C1C(=O)CC(C)(C)C2 (stereo unspecified) | 13µM | 0 | 0 | 0 | ? | 0
CC(=O)/C=C/n1c(=S)oc2ccccc21 | 0 | 0 | 11.2µM | -85.5 | ? | 0
O=C(Nc1nccs1)c1ccccc1N=Cc1ccccc1 | 28µM | 0 | 0 | 0 | ? | 0
O=C(C[C@H]1C[C@@H]2c3cc(NC(=O)c4ccc5c(c4)OCO5)ccc3O[C@@H]2[C@H](CO)O1)NCc1cc(F)ccc1F | 0 | 0 | 0 | 0 | 0 | 0
CCN(CC)CCN1CCn2c3c(c4cc(C)ccc42)CCCC31 (stereo unspecified) | 0 | 0 | 0 | 0 | ? | 0
Cc1ccc(-c2ccc(CCC(=O)O)o2)cc1 | 16µM | 0 | 0 | 0 | 0 | 0
COc1cc(NC(=O)c2ccco2)c(OC)cc1NC(=O)CSc1ncc(-c2ccc(F)cc2)[nH]1 | 0 | 31.4 | 0 | 0 | 0 | 0
CCCOc1ccc(C(=O)N2CCCC2C(=O)O)cc1 (stereo unspecified) | 0 | 0 | 0 | -60.9 | 0 | 0
COc1ccc(CNC(=O)Cc2c(C)c3c(cc(C)c4c(C)c(C)oc43)oc2=O)cc1OC | 0 | 0 | 0 | - | 0 | -
Cc1c(NC(=O)c2ccc(N3CCCC3)c([N+](=O)[O-])c2)cccc1-c1nc2ccccc2s1 | 0 | 0 | ? | -51 | 0 | 0
Cc1cccc(NC(=O)Cn2c(=O)nc(-c3ccccc3)c3ccccc32)c1C | 0 | 0 | 0 | - | 0 | -
CCc1ccc(-n2c(SCC(=O)NC(C)CC)nc3n[nH]c(C)c3c2=N)cc1 (stereo unspecified) | 0 | 0 | 0 | - | 0 | -
O=C(C1CC(=O)N(c2ccccc2)C1)N1CCN(c2ccc(F)cc2)CC1 (stereo unspecified) | 0 | 0 | 0 | -68.6 | 0 | 0
Clc1ccc(SCCOCCN2CCCCC2)cc1 | 0 | 0 | 0 | -79.8 | ? | 0
CC(NC(=O)CCNC(=O)c1ccccc1Cl)c1ccc(-n2ccnc2)cc1 (stereo unspecified) | 0 | 0 | 0 | -59 | 0 | 0
COc1ccc(Br)cc1S(=O)(=O)N(CC(=O)N1CCOCC1)c1ccccc1 | 0 | 0 | 0 | -120 | 0 | 0
CCN(c1ccccc1)S(=O)(=O)c1cccc(C(=O)NCC2(N(C)C)CCCCC2)c1 | 0 | 0 | 0 | 0 | 10µM | 0
O=C(NN=Cc1c(O)ccc2ccccc12)C1CC1 | 0 | 0 | 0 | 0 | ? | 0
CCN(CC1CCCN(CCc2cccc(F)c2)C1)C(=O)c1cc2ccccc2o1 (stereo unspecified) | 0 | 0 | 0 | ? | ? | 0
N#Cc1c(C(F)(F)F)cc(-c2cccs2)nc1SCc1ccc(F)cc1 | 0 | 0 | 0 | - | 0 | -
O=C(NCc1ccco1)c1cc(S(=O)(=O)N2CCCc3ccccc32)ccc1Cl | 0 | 0 | 0 | 0 | 4.47µM | 0
CCCCc1nn2c(=O)cc(COC(=O)c3ccccc3NC(=O)c3cccc(C)c3)nc2s1 | 0 | 0 | 0 | - | 0 | -
CCCOc1ccc(C(=O)N(Cc2cccs2)c2ccc(C)cc2)cc1 | 0 | 0 | 0 | - | ? | -
C/C=C(\NNC(C)=O)c1ccc(O)cc1 | 0 | - | - | - | - | -
COc1ccc(-c2cc(C(F)(F)F)nc(NCCc3ccccc3)n2)cc1OC | 0 | 0 | 0 | - | 0 | 0
